Assay [1] has as its target Estrogen receptor beta (Homo sapiens) (UniProt Q92731). Description: OT_ER_ERbERb_0480: Odyssey Thera (OT) 8-hour HEK293T Protein-Complementation Assay for Estrogen Receptor-beta/-beta Homodimer (AID 2283357).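 Also: active means signal gain over DMSO baseline.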 The gist of the method: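 Cells (HEK293T, stable ER-beta LBD PCA pair) are treated 8 hours, fixed and Draq5-stained; signal is fluorescence intensity increase relative to vehicle, fitted in the gain direction.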

Assay [2] addresses Peroxisome proliferator-activated receptor gamma (Homo sapiens) (UniProt P37231). Briefly: NVS_NR_hPPARg: NovaScreen (NVS) Nuclear Receptor Binding Assay for human Peroxisome Proliferator-activated Receptor gamma (PPARg) (AID 2283370). In a few lines:
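Extracted receptor protein, cell-free; compound incubated 2 h then fluorescence polarization read. Baseline: DMSO. Actives from 25 uM duplicate screen re-run across concentrations.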

For assay [3], the target named is Estrogen receptor beta (Homo sapiens) (UniProt Q92731). Briefly: OT_ER_ERbERb_1440: Odyssey Thera (OT) 24-hour HEK293T Protein-Complementation Assay for Estrogen Receptor-beta/-beta Homodimer (AID 2283380).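 Also: fluorescence gain from ER beta LBD homodimer complementation read by laser scanning cytometry; scored as signal increase over DMSO baseline for both agonists and antagonists.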 In a few lines:
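Fluorescence increase, nuclear for agonists or whole-cell for antagonists, relative to DMSO vehicle, quantified by laser scanning cytometer after fixation and Draq5 staining. Readout from 24 h treatment of HEK293T cells carrying complementation-paired ER beta LBD (aa 310-547).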

The target of assay [4] is Glucocorticoid receptor (Homo sapiens) (UniProt P04150). Description: NVS_NR_hGR: NovaScreen (NVS) Nuclear Receptor Binding Assay for human Glucocorticoid Receptor (GR) (AID 2283363).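 Also: activity is loss of specific radioligand binding signal relative to DMSO.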 In a few lines:
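Competitive displacement of a labelled ligand was measured on cell-free receptor preparations after 16 h exposure. Initial testing used 25 uM in duplicate with plate controls; confirmed actives went into concentration series.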

Assay [5] addresses Nuclear receptor subfamily 1 group I member 2 (Homo sapiens) (UniProt O75469). Description: NVS_NR_hPXR: NovaScreen (NVS) Nuclear Receptor Binding Assay for human Pregnane X Receptor (PXR) (AID 2283365).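 Also: a drop in FRET signal versus DMSO baseline means the compound binds.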 The gist of the method: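 Read-out: TR-FRET, human PXR, 2 h post-dosing, cell-free. Loss of signal vs DMSO taken as binding activity; 25 uM primary, concentration series secondary.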

The target in assay [6] is Agonist Androgen Response Element (ARE), AR (gene 367) (UniProt P10275). Description: OT_AR_ARELUC_AG_1440: Odyssey Thera (OT) 24-hour CHO-K1 Luciferase Assay for Agonist Androgen Response Element (ARE) (AID 2283379). In a few lines:
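Agonist mode, 24 h exposure in CHO-K1 ARE-luciferase cells; values reflect luminescence induction over vehicle.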

Assay [7] addresses human Norepinephrine Transporter (NET), SLC6A2 (gene 6530) (UniProt P23975). Description: NVS_TR_hNET: NovaScreen (NVS) Transporter Assay for human Norepinephrine Transporter (NET) (AID 2283377).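 Also: cell-free membrane protein extracted from CHO cells expressing human NET.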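 As to AC50: displacement of radioligand from human NET seen as loss of scintillation signal.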 In a few lines: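 Scintillation counts of filter-retained radioligand served as the readout, taken 1 h post-dosing in a cell-free CHO-derived system. Test chemicals ran first at 25 uM in duplicate; confirmed hits were retested across concentrations.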

Assay [8] deals with guinea pig Dopamine Transporter (DAT), gene 100714898. Description: NVS_TR_gDAT: NovaScreen (NVS) Transporter Assay for guinea pig Dopamine Transporter (DAT) (AID 2283369).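 Also: active compounds lower bound radioligand signal relative to DMSO.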 In a few lines:
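Primary pass: duplicate wells at 25 uM, threshold e.g. 30% inhibition. Follow-up: singleton concentration-response, highest 50 uM. Radioligand binding on guinea pig striatal membranes, 2 h, filtration scintillation detection.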

The next assay has as its target PGR (gene 5241) (UniProt P06401). Description: NVS_NR_hPR: NovaScreen (NVS) Nuclear Receptor Binding Assay for human Progestron Receptor (PR) (AID 2283360).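 Also: active means loss of bound radioligand signal versus DMSO baseline.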 In a few lines: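 Cell-free radioligand binding using receptor protein extracted from T47D cells, read by scintillation counting 18 hours after dosing. Loss of signal relative to DMSO baseline indicates displacement; primary screen single concentration 25 uM in duplicate, actives followed in concentration series.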

Assay [9] addresses human Dopamine Transporter (DAT), SLC6A3 (gene 6531) (UniProt Q01959). Briefly: NVS_TR_hDAT: NovaScreen (NVS) Transporter Assay for human Dopamine Transporter (DAT) (AID 2283374).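 Also: activity means loss of bound radioligand signal relative to DMSO.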 The gist of the method: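 Test chemicals were first screened in duplicate at 25 uM, with actives retested as concentration series. Displacement of a specific radioligand from cell-free human dopamine transporter was measured after 1 h by filtration and scintillation counting.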

The target in assay [10] is guinea pig Sigma Receptor, Non-selective Binding, SIGMAR1 (gene 100135589) (UniProt Q60492). Briefly: NVS_OR_gSIGMA_NonSelective: NovaScreen (NVS) Nuclear Receptor Binding Assay for guinea pig Sigma Receptor, Non-selective Binding (AID 2283367). The gist of the method: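 gp brain membr., radioligand displacement, 1 h, filtration + scint. counting; DMSO = baseline; 25 uM x2 primary, conc.-response confirm.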

Assay [11] deals with rat Serotonin Transporter (SERT), Slc6a4 (gene 25553) (UniProt P31652). Description: NVS_TR_rSERT: NovaScreen (NVS) Transporter Assay for rat Serotonin Transporter (SERT) (AID 2283375). In a few lines: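 Using rat forebrain membrane SERT, test chemicals compete with a radioligand for 1 hour, and bound counts are taken by filter-based scintillation. Screening starts at 25 uM in duplicate, followed by concentration series for actives.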

The record followed here is PubChem BioAssay (EPA / NIEHS).

The structures appear in SMILES notation. Records with an inconclusive call do not appear. Activity calls are given as the source filed them. The calls were made as follows: active = hit-call score of the fitted dose curve at least 0.9, where 1 is the maximum; inconclusive = response in the unintended direction; inactive = score below 0.9.

Sequence of Nuclear receptor subfamily 1 group I member 2 (Homo sapiens) (O75469 whole entry, looked up): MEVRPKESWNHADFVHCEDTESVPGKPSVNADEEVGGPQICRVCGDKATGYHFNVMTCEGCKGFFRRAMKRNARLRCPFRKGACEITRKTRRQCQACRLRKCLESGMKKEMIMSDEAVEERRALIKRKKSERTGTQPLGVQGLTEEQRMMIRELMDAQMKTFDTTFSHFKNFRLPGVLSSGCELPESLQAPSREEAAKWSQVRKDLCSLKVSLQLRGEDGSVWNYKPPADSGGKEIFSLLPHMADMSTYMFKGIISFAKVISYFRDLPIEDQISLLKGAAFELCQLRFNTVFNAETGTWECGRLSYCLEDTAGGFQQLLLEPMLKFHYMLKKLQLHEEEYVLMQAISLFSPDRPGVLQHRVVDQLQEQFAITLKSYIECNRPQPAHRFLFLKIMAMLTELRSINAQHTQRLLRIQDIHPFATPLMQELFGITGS
Sequence of human Norepinephrine Transporter (NET), SLC6A2 (gene 6530) (P23975 whole entry, looked up): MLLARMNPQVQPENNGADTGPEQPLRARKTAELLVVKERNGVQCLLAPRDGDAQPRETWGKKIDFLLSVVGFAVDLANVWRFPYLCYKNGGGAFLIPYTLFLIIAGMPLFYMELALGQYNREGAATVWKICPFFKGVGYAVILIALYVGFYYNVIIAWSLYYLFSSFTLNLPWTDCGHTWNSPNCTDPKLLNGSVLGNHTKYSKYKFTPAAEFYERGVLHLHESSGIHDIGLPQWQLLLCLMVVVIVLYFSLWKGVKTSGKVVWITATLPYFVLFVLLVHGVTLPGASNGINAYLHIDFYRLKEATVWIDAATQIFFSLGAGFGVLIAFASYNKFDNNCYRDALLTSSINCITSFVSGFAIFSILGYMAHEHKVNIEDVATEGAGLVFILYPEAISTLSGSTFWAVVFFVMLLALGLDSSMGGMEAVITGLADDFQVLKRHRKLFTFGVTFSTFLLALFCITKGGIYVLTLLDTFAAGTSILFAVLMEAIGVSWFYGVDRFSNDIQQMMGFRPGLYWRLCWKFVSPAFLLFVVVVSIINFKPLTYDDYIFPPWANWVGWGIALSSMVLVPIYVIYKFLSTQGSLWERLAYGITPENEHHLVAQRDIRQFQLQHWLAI
Sequence of Peroxisome proliferator-activated receptor gamma (Homo sapiens) (P37231 whole entry, looked up): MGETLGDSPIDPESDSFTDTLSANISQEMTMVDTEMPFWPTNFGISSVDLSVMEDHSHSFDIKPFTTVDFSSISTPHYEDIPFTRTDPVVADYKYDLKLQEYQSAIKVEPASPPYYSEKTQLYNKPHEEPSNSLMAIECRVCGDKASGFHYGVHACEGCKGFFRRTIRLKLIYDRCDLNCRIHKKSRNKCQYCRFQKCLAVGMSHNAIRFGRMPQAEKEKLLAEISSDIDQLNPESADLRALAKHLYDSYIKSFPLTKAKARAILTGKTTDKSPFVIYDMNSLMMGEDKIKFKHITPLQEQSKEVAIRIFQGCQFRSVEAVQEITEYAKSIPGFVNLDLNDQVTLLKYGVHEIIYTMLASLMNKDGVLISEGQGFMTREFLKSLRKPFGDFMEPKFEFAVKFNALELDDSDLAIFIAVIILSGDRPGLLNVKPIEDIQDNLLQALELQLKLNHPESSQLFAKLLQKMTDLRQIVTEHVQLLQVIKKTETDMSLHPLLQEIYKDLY
Sequence of Estrogen receptor beta (Homo sapiens) (Q92731 whole entry, looked up, the tested form may be a part): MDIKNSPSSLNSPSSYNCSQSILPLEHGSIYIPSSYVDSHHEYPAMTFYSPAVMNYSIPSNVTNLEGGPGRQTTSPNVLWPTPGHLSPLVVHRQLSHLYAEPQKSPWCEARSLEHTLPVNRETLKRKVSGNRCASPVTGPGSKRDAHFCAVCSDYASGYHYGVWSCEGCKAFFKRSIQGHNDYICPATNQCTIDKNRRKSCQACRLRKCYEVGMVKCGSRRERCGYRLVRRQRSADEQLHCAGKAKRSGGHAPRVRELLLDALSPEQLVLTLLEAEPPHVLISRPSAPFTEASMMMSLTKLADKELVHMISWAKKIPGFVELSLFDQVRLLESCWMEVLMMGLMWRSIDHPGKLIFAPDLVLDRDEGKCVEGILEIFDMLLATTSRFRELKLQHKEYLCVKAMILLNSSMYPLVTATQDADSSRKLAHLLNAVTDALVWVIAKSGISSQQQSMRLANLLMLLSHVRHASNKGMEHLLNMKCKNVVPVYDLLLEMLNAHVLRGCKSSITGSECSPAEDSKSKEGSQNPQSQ
Sequence of human Dopamine Transporter (DAT), SLC6A3 (gene 6531) (Q01959 whole entry, looked up): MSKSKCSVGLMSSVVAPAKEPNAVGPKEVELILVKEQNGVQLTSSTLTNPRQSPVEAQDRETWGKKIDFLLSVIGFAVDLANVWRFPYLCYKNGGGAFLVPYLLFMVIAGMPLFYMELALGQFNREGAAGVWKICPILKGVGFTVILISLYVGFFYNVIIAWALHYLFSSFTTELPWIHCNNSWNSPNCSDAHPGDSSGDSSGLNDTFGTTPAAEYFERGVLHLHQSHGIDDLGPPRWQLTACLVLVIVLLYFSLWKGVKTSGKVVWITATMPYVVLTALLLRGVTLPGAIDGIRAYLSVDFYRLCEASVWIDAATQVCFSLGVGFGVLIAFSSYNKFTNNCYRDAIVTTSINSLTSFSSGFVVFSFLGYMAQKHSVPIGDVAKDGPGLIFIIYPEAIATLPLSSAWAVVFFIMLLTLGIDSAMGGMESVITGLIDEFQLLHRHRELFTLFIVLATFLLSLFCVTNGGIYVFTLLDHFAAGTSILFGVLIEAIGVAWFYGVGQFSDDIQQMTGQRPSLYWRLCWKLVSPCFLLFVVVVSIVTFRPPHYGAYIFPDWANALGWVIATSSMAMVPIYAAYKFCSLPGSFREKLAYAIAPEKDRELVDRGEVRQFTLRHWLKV
Sequence of Glucocorticoid receptor (Homo sapiens) (P04150 whole entry, looked up): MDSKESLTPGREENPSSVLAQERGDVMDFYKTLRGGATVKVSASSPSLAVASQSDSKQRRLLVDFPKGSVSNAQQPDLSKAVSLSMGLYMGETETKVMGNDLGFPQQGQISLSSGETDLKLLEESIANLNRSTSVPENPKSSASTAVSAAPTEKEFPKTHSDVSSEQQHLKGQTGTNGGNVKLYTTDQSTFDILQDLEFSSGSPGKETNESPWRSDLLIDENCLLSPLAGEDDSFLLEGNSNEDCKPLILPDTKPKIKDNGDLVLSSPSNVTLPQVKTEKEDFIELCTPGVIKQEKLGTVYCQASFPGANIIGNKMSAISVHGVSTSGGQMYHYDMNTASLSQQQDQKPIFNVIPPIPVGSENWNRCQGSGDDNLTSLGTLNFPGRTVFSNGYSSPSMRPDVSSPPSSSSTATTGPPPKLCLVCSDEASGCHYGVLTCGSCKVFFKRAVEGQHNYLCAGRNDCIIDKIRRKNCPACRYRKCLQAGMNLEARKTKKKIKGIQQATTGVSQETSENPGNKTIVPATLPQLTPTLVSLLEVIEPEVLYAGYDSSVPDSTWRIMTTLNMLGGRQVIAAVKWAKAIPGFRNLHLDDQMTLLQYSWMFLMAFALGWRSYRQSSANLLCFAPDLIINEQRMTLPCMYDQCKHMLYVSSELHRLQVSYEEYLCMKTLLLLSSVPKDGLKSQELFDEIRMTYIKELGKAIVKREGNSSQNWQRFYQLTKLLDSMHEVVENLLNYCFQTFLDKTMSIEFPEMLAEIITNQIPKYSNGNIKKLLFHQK
Sequence of PGR (gene 5241) (P06401 whole entry, looked up): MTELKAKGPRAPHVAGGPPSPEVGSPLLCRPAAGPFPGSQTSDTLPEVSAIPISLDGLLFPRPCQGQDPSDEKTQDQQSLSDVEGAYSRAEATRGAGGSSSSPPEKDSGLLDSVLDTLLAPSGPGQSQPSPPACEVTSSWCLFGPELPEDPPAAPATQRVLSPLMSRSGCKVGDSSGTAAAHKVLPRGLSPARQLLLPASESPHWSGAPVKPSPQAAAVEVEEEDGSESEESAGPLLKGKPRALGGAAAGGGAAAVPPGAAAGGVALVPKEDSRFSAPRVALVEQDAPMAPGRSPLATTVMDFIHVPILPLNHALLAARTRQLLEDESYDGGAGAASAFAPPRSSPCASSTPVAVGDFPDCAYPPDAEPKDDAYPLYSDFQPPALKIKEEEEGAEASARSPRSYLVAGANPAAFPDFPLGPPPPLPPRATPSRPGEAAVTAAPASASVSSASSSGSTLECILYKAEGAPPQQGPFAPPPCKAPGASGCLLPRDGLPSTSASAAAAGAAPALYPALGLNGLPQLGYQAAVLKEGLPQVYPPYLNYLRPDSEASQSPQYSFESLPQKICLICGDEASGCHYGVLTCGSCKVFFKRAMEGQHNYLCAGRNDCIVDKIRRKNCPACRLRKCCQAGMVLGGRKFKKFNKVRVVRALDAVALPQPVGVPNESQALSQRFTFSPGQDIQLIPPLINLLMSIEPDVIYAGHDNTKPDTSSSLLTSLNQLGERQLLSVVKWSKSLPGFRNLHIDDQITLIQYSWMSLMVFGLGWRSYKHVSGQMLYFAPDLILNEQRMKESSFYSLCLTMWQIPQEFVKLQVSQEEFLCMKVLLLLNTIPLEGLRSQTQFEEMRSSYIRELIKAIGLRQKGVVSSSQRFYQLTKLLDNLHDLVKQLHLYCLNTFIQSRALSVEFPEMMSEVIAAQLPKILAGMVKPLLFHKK
Sequence of rat Serotonin Transporter (SERT), Slc6a4 (gene 25553) (P31652 whole entry, looked up): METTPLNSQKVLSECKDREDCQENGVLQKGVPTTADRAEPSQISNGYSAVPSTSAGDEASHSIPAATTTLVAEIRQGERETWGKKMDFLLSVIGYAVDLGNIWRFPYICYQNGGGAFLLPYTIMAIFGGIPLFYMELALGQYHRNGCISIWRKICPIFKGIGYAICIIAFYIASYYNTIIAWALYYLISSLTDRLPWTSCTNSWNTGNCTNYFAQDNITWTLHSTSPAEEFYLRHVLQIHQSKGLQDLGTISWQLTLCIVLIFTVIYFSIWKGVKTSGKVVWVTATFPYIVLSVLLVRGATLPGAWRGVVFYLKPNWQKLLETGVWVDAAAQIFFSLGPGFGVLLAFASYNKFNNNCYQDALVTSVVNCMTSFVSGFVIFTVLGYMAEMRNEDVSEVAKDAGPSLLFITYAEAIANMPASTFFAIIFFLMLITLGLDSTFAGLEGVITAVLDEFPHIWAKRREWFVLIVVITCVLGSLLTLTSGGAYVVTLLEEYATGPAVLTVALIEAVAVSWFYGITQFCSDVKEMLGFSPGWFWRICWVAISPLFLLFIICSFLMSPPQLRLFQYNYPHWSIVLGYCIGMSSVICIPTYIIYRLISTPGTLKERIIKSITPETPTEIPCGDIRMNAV

Regarding `COc1ccccc1N=Nc1c(S(=O)(=O)O)cc2cc(S(=O)(=O)O)cc(NC(C)=O)c2c1O`, the call in assay [1], in assay [2] and in [3] was inactive.

As for `COc1ccc(N=Nc2cc(C)c(N=Nc3ccc(S(=O)(=O)O)cc3)cc2OC)cc1`, the result in [1], in assay [2] and in assay [3] was inactive. Also, the AC50 (commonly the concentration giving half of the maximal activity seen) in [4] was 1.91 µM (active); in assay [5], 8.57 µM (active).

As to `CC(=O)O[C@H]1C[C@@H]2CC[C@@]1(C)C2(C)C`, the call in assay [1] and in assay [2] was inactive. Also, the AC50 in [6] is 31.8 µM (active).

On to `CCCCCCCCCC(=O)OC`, for which the outcome in assay [1] and in [3] was inactive.

On to `CCOC(=O)C1OC1c1ccccc1` (centres undefined), for which the molecule was called inactive in [5].

As to `COc1cc(Cl)c(OC)cc1N`, the AC50 in [7] is 25 µM (active).

`CN(C)C(=S)SC(=S)N(C)C`: in assay [8], the half-maximal activity concentration (AC50) was 6.19 µM (active).

As to `C=C1C[C@]23C[C@@]1(O)CC[C@H]2[C@@]12C=C[C@H](O)[C@@](C)(C(=O)O1)[C@H]2[C@@H]3C(=O)O`, in assay [2], the molecule was classed as inactive.

As to `CCCCCCCCCCCCN1CCCCCC1=O`, the molecule was classed as inactive in assay [5] and in assay [3].

Take `CCC(C)c1cc([N+](=O)[O-])cc([N+](=O)[O-])c1OC(=O)OC(C)C` (centres undefined): the molecule was called inactive with PGR (gene 5241). Besides, the half-maximal activity concentration (AC50) in assay [4] is 5.81 µM (active).

Take `CCN(CCC#N)c1ccc(N=Nc2ccc([N+](=O)[O-])cc2)cc1`: the call in assay [8] and in assay [7] was inactive.

On to `O=C1OC[C@H](Cc2cccc(O)c2)[C@H]1Cc1cccc(O)c1`, for which the figures for the AC50 in assay [8] and in [9] were 0.771 µM (active) and 0.0517 µM (active), respectively.

For `CC=Cc1ccc(OC)c(OC)c1`, in [7], the result was inactive.

For `CC(C)C[C@H](NC(=O)OCC1c2ccccc2-c2ccccc21)C(=O)O`, in assay [2], the AC50 is 46.6 µM (active).

Consider `COc1cccc(OC)c1O`, for which the molecule was called inactive in [7].

Turning to `COc1ccc(CCN2CCC(Nc3nc4ccccc4n3Cc3ccc(F)cc3)CC2)cc1`, the outcome in the assay with PGR (gene 5241) was inactive. Further, the AC50 in assay [10] was 1.24 µM (active); in [8], 4.41 µM (active); in [9], 3.89 µM (active); in assay [11], 2.26 µM (active); in [7] it was 2.52 µM (active).
